Screening data as filed in PubChem.
Most compounds without a hit are left out; they make up all but 1% or so of the library.
Mtb hypoxia rep = inhibitors of hypoxia-regulated fluorescent reporter in Mycobacterium tuberculosis | M. tuberculosis hypoxia-regulated fluorescent reporter, fluorescence | fluorescence inhibition, % (no concentration beside the values) | 300,000 tested, 0.1% active; in the data active means fluorescence inhibition mostly above about 23%, no sharp cut-off; inactive means mostly below about 17%
TcdB GH inh = blocks C. difficile toxin B glycohydrolase activity; inhibition, % at 9.99 µM; TcdB glycohydrolase enzymatic assay, plate reader; 350,000 tested, 0.24% active; in the data active means inhibition above about 10%
Target sequence (P18177 whole entry, looked up): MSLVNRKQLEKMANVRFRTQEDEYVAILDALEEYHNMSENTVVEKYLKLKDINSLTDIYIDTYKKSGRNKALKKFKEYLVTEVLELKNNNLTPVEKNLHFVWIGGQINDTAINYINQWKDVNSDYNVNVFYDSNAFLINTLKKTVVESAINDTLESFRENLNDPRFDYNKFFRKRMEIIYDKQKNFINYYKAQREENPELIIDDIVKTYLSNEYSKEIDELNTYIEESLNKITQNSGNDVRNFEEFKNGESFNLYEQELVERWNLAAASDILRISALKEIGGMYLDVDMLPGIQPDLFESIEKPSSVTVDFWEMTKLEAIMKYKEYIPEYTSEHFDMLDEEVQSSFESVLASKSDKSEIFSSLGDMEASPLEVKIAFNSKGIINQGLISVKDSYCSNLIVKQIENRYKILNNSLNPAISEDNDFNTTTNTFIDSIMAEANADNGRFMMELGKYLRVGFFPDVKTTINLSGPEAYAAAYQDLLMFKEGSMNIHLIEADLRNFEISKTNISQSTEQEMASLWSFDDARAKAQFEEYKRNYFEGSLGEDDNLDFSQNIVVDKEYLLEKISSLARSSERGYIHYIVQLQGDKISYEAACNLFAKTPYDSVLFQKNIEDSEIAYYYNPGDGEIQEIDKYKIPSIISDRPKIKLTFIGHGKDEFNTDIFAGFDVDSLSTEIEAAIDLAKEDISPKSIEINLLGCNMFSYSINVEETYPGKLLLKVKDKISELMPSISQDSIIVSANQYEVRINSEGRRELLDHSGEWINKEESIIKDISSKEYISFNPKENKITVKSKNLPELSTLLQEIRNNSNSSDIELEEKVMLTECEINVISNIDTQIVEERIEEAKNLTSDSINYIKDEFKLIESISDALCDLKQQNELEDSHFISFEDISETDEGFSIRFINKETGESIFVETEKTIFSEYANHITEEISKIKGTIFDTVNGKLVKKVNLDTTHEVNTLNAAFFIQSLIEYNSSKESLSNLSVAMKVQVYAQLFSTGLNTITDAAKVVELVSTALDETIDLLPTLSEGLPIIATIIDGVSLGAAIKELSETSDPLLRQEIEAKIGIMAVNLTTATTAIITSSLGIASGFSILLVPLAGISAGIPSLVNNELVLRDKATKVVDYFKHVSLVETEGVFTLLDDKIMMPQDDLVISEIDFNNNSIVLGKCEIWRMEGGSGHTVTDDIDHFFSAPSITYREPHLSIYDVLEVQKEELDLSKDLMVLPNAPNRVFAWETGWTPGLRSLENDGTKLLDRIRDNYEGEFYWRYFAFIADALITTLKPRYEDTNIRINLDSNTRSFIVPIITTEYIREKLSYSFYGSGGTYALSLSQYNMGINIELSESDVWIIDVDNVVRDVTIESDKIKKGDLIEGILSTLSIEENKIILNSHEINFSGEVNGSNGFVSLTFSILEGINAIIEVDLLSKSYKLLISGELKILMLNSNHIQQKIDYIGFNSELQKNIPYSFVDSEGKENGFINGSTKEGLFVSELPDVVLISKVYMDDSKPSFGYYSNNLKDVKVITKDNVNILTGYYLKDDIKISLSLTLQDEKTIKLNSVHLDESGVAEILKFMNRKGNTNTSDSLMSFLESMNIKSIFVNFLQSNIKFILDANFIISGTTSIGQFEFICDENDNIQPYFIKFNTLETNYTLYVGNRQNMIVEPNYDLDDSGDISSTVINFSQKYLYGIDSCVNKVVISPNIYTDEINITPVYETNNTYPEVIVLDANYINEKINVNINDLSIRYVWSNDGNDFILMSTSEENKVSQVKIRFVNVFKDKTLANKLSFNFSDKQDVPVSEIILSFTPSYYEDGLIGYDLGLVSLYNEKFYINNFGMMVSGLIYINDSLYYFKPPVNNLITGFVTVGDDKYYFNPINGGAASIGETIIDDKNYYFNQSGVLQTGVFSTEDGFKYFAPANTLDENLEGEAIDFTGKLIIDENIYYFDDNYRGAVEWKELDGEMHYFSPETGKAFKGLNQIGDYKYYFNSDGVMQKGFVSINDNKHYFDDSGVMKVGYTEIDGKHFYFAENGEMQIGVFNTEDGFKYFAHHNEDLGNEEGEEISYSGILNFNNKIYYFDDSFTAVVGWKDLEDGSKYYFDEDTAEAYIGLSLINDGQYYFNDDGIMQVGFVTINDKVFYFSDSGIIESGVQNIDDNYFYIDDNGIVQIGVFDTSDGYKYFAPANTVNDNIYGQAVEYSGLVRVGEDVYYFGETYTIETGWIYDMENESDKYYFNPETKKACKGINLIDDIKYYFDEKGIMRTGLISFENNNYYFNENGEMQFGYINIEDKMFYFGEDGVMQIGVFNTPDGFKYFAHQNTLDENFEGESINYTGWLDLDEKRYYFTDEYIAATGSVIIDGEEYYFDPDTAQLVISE
SSB-PriA inh = K. pneumoniae PriA-SSBct interaction inhibition; AlphaScreen SSBct-PriA binding, biotinylated peptide; inhibition, % at 33 µM; 430,000 tested, 0.6% active; AID 1272365; in the data active means inhibition mostly above about 37%, no sharp cut-off; inactive means mostly below about 20%;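 further: plate controls were negative control peptide for no effect and reference peptide for full effect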
PrP UTR inh = inhibition of PrP 5' UTR reporter expression; 340,000 tested, 0.35% active; cell-based PrP 5' UTR mRNA reporter, plate reader; AID 488862; inhibition, % (concentration not given with the values); in the data active means inhibition above about 52%; further: 0 = median of the neutral control wells
Mtb BioA inh = blocks M. tuberculosis BioA enzyme activity | inhibition, % at 9.99 µM | 360,000 tested, 0.096% active | purified M. tuberculosis BioA enzyme, plate reader | AID 602481; in the data active means inhibition above about 40%
FadD28 binding = inhibitors of Mycobacterium tuberculosis FadD28 bisubstrate binding. AID 588549. 360,000 tested, 0.22% active. FadD28 bisubstrate probe binding, fluorescence polarization. inhibition, % at 12.5 µM; in the data active means inhibition above about 8.5%, passing the limit was not always enough
The depositor's hits bear a star; ? = inconclusive; / = no result shown.

SMILES	Mtb hypoxia rep	TcdB GH inh	SSB-PriA inh	PrP UTR inh	Mtb BioA inh	FadD28 binding
COC(=O)c1ccc(C)c(-n2c(N)c(C(=O)NCc3ccco3)sc2=S)c1	/	/	31.0	/	/	/
O=c1c(NCc2ccccc2Cl)nccn1-c1ccc2c(c1)OCO2	/	/	37.0*	/	/	/
CCCN1CCCc2cc(CCNC(=O)C(=O)Nc3ccccc3F)ccc21	/	/	43.0	/	/	/
CC(NCc1cccc(Cl)c1Cl)C(O)c1ccccc1 (stereo unspecified)	10.9	/	116.3*	-17.5	0.6	-4.2
O=Nc1c(O)ccc2cc(S(=O)(=O)O)ccc12	7.0	/	-13.7	-26.3	-2.2	-2.1
N#Cc1ccccc1NC(=O)C(=O)NCC1CCN(S(=O)(=O)c2cccnc2)CC1	/	/	-19.0	/	/	/
CC(=O)c1ccc(NC(=O)C2CCCN2S(=O)(=O)c2ccc(F)cc2)cc1 (stereo unspecified)	/	0.7	-1.0	-15.3	-1.1	-3.3
CCOC(=O)c1c(NC(C)=O)sc2c1CCC(C=O)=C2Sc1ccccc1	11.3	0.1	14.8	-23.1	-1.6	-5.7
CC(=O)Nc1cccc(/C(C)=N/NC(=O)c2ccc3c(c2)OCO3)c1	/	0.4	/	-57.9	/	-1.0
COc1ccccc1C1CCN(C(=O)C2CCCCC2)CC1	3.4	-4.0	41.1*	-24.1	-0.1	-2.5
S=c1[nH]nc(-c2ccccn2)n1/N=C/c1ccccc1	/	5.0	/	-14.7	/	-1.1
Cc1onc(-c2ccccc2Cl)c1C(=O)NCCN1Cc2ccccc2C1=O	6.9	/	47.4*	-24.8	/	-3.0
CN(C)CC(=O)N1CC[C@@H]2[C@H]1c1cc(-c3ccccc3)ccc1N(C)[C@H]2CO	/	12.4*	/	/	9.5	/
O=C(c1ccncc1)N1N=C(C2CC2)CC1(O)C(F)(F)F (stereo unspecified)	-1.5	-0.3	-2.7	-38.4	/	-1.2
Cn1c(=O)c2c(nc(N3CCOCC3)n2CCSc2ncccn2)n(C)c1=O	-4.7	16.8*	-3.9	-4.4	-4.3	0.8
CN(C)CCCN(C(=O)c1ccc(C(=O)c2ccccc2)cc1)c1nc2cc3c(cc2s1)OCO3	-6.1	1.7	44.0*	15.5	-0.5	-3.3
O=C(NN=Cc1ccc(OCc2ccccc2)cc1)c1ccncc1	36.5*	/	-0.3	/	/	/
S=C(c1cn(Cc2ccccc2)c2ccccc12)N1CCOCC1	5.7	17.3*	11.0	-22.0	/	-2.4
CN1c2ccc(-c3ccccc3)cc2[C@@H]2[C@@H](CCN2C(=O)CN2CCOCC2)[C@@H]1CO	/	11.7*	/	/	4.9	/
CSC(=S)NN=C(C)c1cccc(C)n1	/	-0.9	55.3*	11.0	/	0.3
O=c1ccc2cc3c([nH]c4ccc(Br)cc43)oc-2c1O	/	/	/	-22.6	2.7	21.5*
Cc1cccc(C)c1NC(=O)C(c1ccccc1)n1c(=O)c(-c2cc3ccccc3[nH]2)nc2ccccc21 (stereo unspecified)	/	-0.3	/	/	/	/
CC(C)(C)C1=Nn2c(nnc2-c2ccccc2F)SC1	9.5	0.5	-0.1	/	-0.4	0.0
CS(=O)(=O)N1CCN(c2ccc([N+](=O)[O-])c(N3CCCC3)c2)CC1	/	/	57.3*	/	/	/
O=C(NCCSc1c[nH]c2ccccc12)c1ccc(S(=O)(=O)N2CCCC2)cc1	/	/	1.0	/	/	/
SMILES	Mtb hypoxia rep	TcdB GH inh	SSB-PriA inh	PrP UTR inh	Mtb BioA inh	FadD28 binding
O=c1oc(-c2ccc(Br)cc2)nc2ccccc12	10.8	12.3*	-11.8	-28.3	0.1	-4.3
CCN(CC)CCN(C(=O)c1ccc(C(=O)c2ccccc2)cc1)c1nc2cc3c(cc2s1)OCO3	4.4	3.6	41.0*	-47.9	-1.9	-3.1
CCOc1ccccc1NC(=O)c1c(NC(=O)CCC(=O)O)sc2c1CCCCC2	-1.8	1.6	-6.7	-14.8	/	-0.6
Cc1cc(N=Nc2ccccc2C(=O)O)c(C)c(C)c1O	45.3*	5.9	10.8	0.4	/	?
c1ccc(-c2sc3ccccc3c2-c2ccc(OCCN3CCCCC3)cc2)cc1	11.4	0.9	18.1	-7.4	0.3	-2.0
Cc1cc(NC(=O)C2=C(O)c3ccccc3S(=O)(=O)N2C)no1	10.8	0.7	-6.7	-12.1	-0.4	-0.3
CCCN(CCC)S(=O)(=O)c1ccc(C(=O)O)cc1	0.0	-2.3	-5.2	-16.1	0.1	-0.6
Cc1ccc(NC(=O)c2ccccc2)c([N+](=O)[O-])c1	/	/	57.2*	/	/	/
CCOc1ccc(C(=O)NN=Cc2cccc3cccnc23)cc1	/	/	88.5*	/	/	/
Cc1nn(S(=O)(=O)c2ccccc2)c(C)c1Sc1ccc([N+](=O)[O-])cc1	2.8	/	18.6	7.0	0.9	-0.4
COc1ccc(-n2c(O)c(C=Nc3c(C)n(C)n(-c4ccccc4)c3=O)c(=O)[nH]c2=O)cc1	9.9	/	-5.4	-14.6	-2.6	-2.1
Cc1cccc(NC(=S)NNC(=O)c2csc3c2CCC(C)C3)c1 (stereo unspecified)	-3.3	0.3	9.0	-34.1	0.4	14.4*
COc1ccc(OC)c(-c2cc(C(=O)NCc3cc(-c4ccco4)n(C)n3)n(C)n2)c1	/	/	12.0	/	/	/
COc1cccc(NCc2cc(=O)oc3cc(-c4ccccc4)c(O)cc23)c1	/	/	-2.4	-27.3	/	24.2*
Cc1noc(C)c1S(=O)(=O)N(C)C[C@@H]1Oc2ccc(NC(=O)C3CCCCC3)cc2CC(=O)N([C@@H](C)CO)C[C@@H]1C	/	1.8	/	/	-1.0	/
CC(=O)Oc1ccc(/C=N/NC(=O)CCSc2ccccc2)cc1	/	10.7*	/	-28.1	2.7	-4.6
CCOc1cc(/C=N/NC(=O)c2cccnc2)ccc1OCC(N)=O	/	4.4	/	-9.6	/	-0.5
Oc1cc(Nc2ccccc2)cc2cccnc12	-1.8	1.0	64.7*	-16.3	-0.1	-1.0
Cc1ccc(S(=O)(=O)/N=C2/NC(=O)/C(=C\c3ccco3)S2)cc1	/	/	/	-22.7	-2.4	11.9*
N#CC(C#N)=C(N)/C(C#N)=C/c1cc(O)c(O)c(O)c1	/	-8.2	15.9	-13.4	2.3	12.7*
O=C(Cn1c(=O)oc2ccccc21)NCC1CCN(C(=O)c2ccoc2)CC1	/	/	-20.0	/	/	/
C[C@@H]1C[C@H]2[C@@H]3CCC4=CC(=O)C=C[C@]4(C)[C@@]3(F)[C@@H](O)C[C@]2(C)[C@@]1(O)C(=O)COP(=O)(O)O	/	-0.1	-6.3	-2.8	0.0	-5.7
Cc1ccc(NNC(=O)c2ccno2)cc1C	-4.6	88.2*	-9.5	-12.2	/	-0.5
